Results published in PubChem BioAssay (EPA / NIEHS).
The source made the active and inactive calls. The calls were made as follows: active = hit-call score of the fitted dose curve at least 0.9, where 1 is the maximum; inactive = score below 0.9.

How the values were obtained:
[1] = read-out: Macrophage colony-stimulating factor (MCSF), CSF1 (gene 1435); experiment: BSK_hDFCGF_MCSF: BioMAP Diversity Plus: hDFCGF Assay for Macrophage colony-stimulating factor (MCSF) Biomarker Activity (AID 2283060); conditions: primary human foreskin fibroblasts; actives raise or lower the signal
Summary of the method: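 M-CSF levels read by ELISA at 24 h post-dosing in human skin fibroblasts. Parallel cultures stained with SRB assessed cytotoxicity at the same time point; response fitted in both directions against the DMSO baseline.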

[2] = BSK_hDFCGF_SRB: Viability Assessment in the BioMAP Diversity Plus: hDFCGF Assay (AID 2283061); conditions: primary human foreskin fibroblasts;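 also: cells exposed to compound for 24 h before the read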
Summary of the method: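 Viability was read as total protein: after 10% TCA fixation, wells were stained with 0.1% sulforhodamine B and read at 560 nm. Primary human foreskin fibroblasts were dosed for 24 h, with bidirectional fitting versus DMSO.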

[3] = read-out: TIMP metallopeptidase inhibitor 1 (TIMP1), TIMP1 (gene 7076); experiment: BSK_hDFCGF_TIMP1: BioMAP Diversity Plus: hDFCGF Assay for TIMP metallopeptidase inhibitor 1 (TIMP1) Biomarker Activity (AID 2283062); conditions: primary human foreskin fibroblasts; actives raise or lower the signal
Summary of the method: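 TIMP-1 measured by ELISA 24 h after chemical dosing of primary human skin fibroblasts, with gain or loss fitted relative to DMSO. Parallel SRB staining (560 nm) monitored overt cytotoxicity.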

[4] = read-out: Matrix Metallopeptidase 1 (MMP1), MMP1 (gene 4312); experiment: BSK_hDFCGF_MMP1: BioMAP Diversity Plus: hDFCGF Assay for Matrix Metallopeptidase 1 (MMP1) Biomarker Activity (AID 2283064); conditions: primary human foreskin fibroblasts; actives raise or lower the signal
Summary of the method: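 hDFCGF primary fibroblasts (human foreskin); chemical added; 24 h; MMP1 by ELISA; bidirectional fit vs DMSO.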

[5] = read-out: Vascular cell adhesion molecule 1 (VCAM1), VCAM1 (gene 7412); experiment: BSK_hDFCGF_VCAM1: BioMAP Diversity Plus: hDFCGF Assay for Vascular cell adhesion molecule 1 (VCAM1) Biomarker Activity (AID 2283065); conditions: primary human foreskin fibroblasts; actives raise or lower the signal;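 as to AC50: VCAM-1 protein level quantified by ELISA after 24 h chemical exposure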
Summary of the method: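 ELISA readout of VCAM-1 on human dermal fibroblast primary cultures, 24 h after chemical exposure. Gain or loss of signal fitted in both directions against DMSO baseline.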

[6] = read-out: Plasminogen activator inhibitor-1 (PAI1), SERPINE1 (gene 5054); experiment: BSK_hDFCGF_PAI1: BioMAP Diversity Plus: hDFCGF Assay for Plasminogen activator inhibitor-1 (PAI1) Biomarker Activity (AID 2283066); conditions: primary human foreskin fibroblasts; actives raise or lower the signal
Summary of the method: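 Human foreskin fibroblast primary cells, 24 h chemical exposure; PAI-1 measured by ELISA. Bidirectional fitting relative to DMSO; parallel cultures stained with SRB for total protein to flag overt cytotoxicity.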

[7] = read-out: Interferon-gamma inducible Protein 10 (IP10), CXCL10 (gene 3627); experiment: BSK_KF3CT_IP10: BioMAP Diversity Plus: KF3CT Assay for Interferon-gamma inducible Protein 10 (IP10) Biomarker Activity (AID 2283068); conditions: primary human keratinocytes with fibroblasts; actives raise or lower the signal
Summary of the method: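 Signal is secreted/surface IP-10 by ELISA in a human primary skin co-culture of keratinocytes and foreskin fibroblasts, taken 24 h post-dosing; DMSO served as negative control.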

[8] = BSK_KF3CT_SRB: Viability Assessment in the BioMAP Diversity Plus: KF3CT Assay (AID 2283069); conditions: primary human keratinocytes with fibroblasts;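 also: total protein by sulforhodamine B staining as a cytotoxicity measure; read 24 h after compound addition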
Summary of the method: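 Keratinocytes co-cultured with foreskin fibroblasts (human primary); chemical added, 24 h; fix 10% TCA, stain 0.1% SRB, A560. Bidirectional fit vs DMSO.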

[9] = read-out: Interleukin-1 alpha (IL1a), IL1A (gene 3552); experiment: BSK_KF3CT_IL1a: BioMAP Diversity Plus: KF3CT Assay for Interleukin-1 alpha (IL1a) Biomarker Activity (AID 2283070); conditions: primary human keratinocytes with fibroblasts; actives raise or lower the signal
Summary of the method: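 Chemicals were dosed onto co-cultured human keratinocytes and foreskin fibroblasts, IL-1a was quantified by ELISA at 24 h, and activity was fitted in both directions relative to DMSO controls.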

[10] = read-out: TIMP metallopeptidase inhibitor 2 (TIMP2), TIMP2 (gene 7077); experiment: BSK_KF3CT_TIMP2: BioMAP Diversity Plus: KF3CT Assay for TIMP metallopeptidase inhibitor 2 (TIMP2) Biomarker Activity (AID 2283071); conditions: primary human keratinocytes with fibroblasts; actives raise or lower the signal
Summary of the method: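 Co-culture of human primary keratinocytes and foreskin fibroblasts, measured 24 h after chemical dosing. TIMP-2 quantified by ELISA and fitted in both directions relative to DMSO. Cytotoxicity checked in parallel cultures by SRB total-protein staining.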

[11] = read-out: Transforming growth factor beta 1 (TGFb1), TGFB1 (gene 7040); experiment: BSK_KF3CT_TGFb1: BioMAP Diversity Plus: KF3CT Assay for Transforming growth factor beta 1 (TGFb1) Biomarker Activity (AID 2283072); conditions: primary human keratinocytes with fibroblasts; actives raise or lower the signal
Summary of the method: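 Human keratinocyte/foreskin fibroblast co-culture; TGF-b1 measured by ELISA 24 h after dosing, fitted bidirectionally versus DMSO. Cytotoxicity checked in parallel cultures by total protein (SRB staining, 560 nm).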

[12] = read-out: C-C motif chemokine 2 (Homo sapiens) (UniProt P13500); experiment: BSK_KF3CT_MCP1: BioMAP Diversity Plus: KF3CT Assay for Monocyte Chemoattractant Protein 1 (MCP1/CCL2) Biomarker Activity (AID 2283073); conditions: primary human keratinocytes with fibroblasts; actives raise or lower the signal
Summary of the method: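 ELISA read-out of MCP-1, 24 h post-dose, in primary human skin keratinocytes co-cultured with fibroblasts. Parallel SRB staining monitors cytotoxicity; changes fitted both directions relative to DMSO.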

[13] = read-out: Matrix Metallopeptidase 9 (MMP9), MMP9 (gene 4318); experiment: BSK_KF3CT_MMP9: BioMAP Diversity Plus: KF3CT Assay for Matrix Metallopeptidase 9 (MMP9) Biomarker Activity (AID 2283074); conditions: primary human keratinocytes with fibroblasts; actives raise or lower the signal;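 as to AC50: MMP9 protein level quantified by ELISA in the co-culture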
Summary of the method: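 Human keratinocyte/foreskin fibroblast co-culture; compound added; 24 h; MMP-9 by ELISA; bidirectional fit vs DMSO baseline.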

[14] = read-out: urokinase plasminogen activator (uPA), PLAU (gene 5328); experiment: BSK_KF3CT_uPA: BioMAP Diversity Plus: KF3CT Assay for urokinase plasminogen activator (uPA) Biomarker Activity (AID 2283075); conditions: primary human keratinocytes with fibroblasts; actives raise or lower the signal
Summary of the method: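 ELISA readout of uPA, analyzed for signal gain or loss relative to DMSO, from a human primary keratinocyte–foreskin fibroblast co-culture measured 24 h after chemical treatment.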

[15] = read-out: CD40, CD40 (gene 958); experiment: BSK_LPS_CD40: BioMAP Diversity Plus: LPS Assay for CD40 Biomarker Activity (AID 2283076); conditions: primary human HUVEC with PBMC; actives raise or lower the signal
Summary of the method: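 In the LPS system of human endothelial cells with peripheral blood mononuclear cells, CD40 levels were read by ELISA 24 h post-treatment. Signal changes in either direction were fitted against the DMSO baseline, with parallel SRB protein staining.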

[16] = read-out: Interleukin-8 (IL8), CXCL8 (gene 3576); experiment: BSK_LPS_IL8: BioMAP Diversity Plus: LPS Assay for Interleukin-8 (IL8) Biomarker Activity (AID 2283078); conditions: primary human HUVEC with PBMC; actives raise or lower the signal
Summary of the method: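 ELISA read-out of IL-8 after 24 h chemical treatment of LPS-activated endothelial/PBMC human primary co-cultures. Changes either up or down relative to DMSO; overt cytotoxicity checked by sulforhodamine B staining in parallel wells.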

[17] = BSK_LPS_SRB: Viability Assessment in the BioMAP Diversity Plus: LPS Assay (AID 2283079); conditions: primary human HUVEC with PBMC;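 also: total protein by sulforhodamine B absorbance as a cytotoxicity measure; measured one day after compound addition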
Summary of the method: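 SRB viability endpoint: cells fixed with 10% TCA, stained with 0.1% SRB, read at 560 nm, 24 h post-dose. HUVEC/PBMC co-culture; signal change in either direction scored relative to DMSO.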

[18] = read-out: Intercellular Adhesion Molecule 1 (ICAM1), ICAM1 (gene 3383); experiment: BSK_KF3CT_ICAM1: BioMAP Diversity Plus: KF3CT Assay for Intercellular Adhesion Molecule 1 (ICAM1) Biomarker Activity (AID 2283067); conditions: primary human keratinocytes with fibroblasts; actives raise or lower the signal
Summary of the method: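 Cell-surface ICAM-1 was measured by ELISA 24 h after dosing primary human skin keratinocytes co-cultured with fibroblasts. Parallel SRB staining tracked overt cytotoxicity. Gain or loss of signal was fitted relative to DMSO.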

[19] = read-out: E-selectin (Homo sapiens) (UniProt P16581); experiment: BSK_LPS_Eselectin: BioMAP Diversity Plus: LPS Assay for Eselectin Biomarker Activity (AID 2283077); conditions: primary human HUVEC with PBMC; actives raise or lower the signal
Summary of the method: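 E-selectin ELISA on LPS-stimulated endothelial cell/PBMC co-cultures, read 24 h post-treatment; gains and losses fitted against DMSO. Parallel SRB staining (0.1% SRB after 10% TCA fixation, 560 nm) flags overt cytotoxicity.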

Measured: AC50

Sequence of E-selectin (Homo sapiens) (P16581 whole entry, looked up): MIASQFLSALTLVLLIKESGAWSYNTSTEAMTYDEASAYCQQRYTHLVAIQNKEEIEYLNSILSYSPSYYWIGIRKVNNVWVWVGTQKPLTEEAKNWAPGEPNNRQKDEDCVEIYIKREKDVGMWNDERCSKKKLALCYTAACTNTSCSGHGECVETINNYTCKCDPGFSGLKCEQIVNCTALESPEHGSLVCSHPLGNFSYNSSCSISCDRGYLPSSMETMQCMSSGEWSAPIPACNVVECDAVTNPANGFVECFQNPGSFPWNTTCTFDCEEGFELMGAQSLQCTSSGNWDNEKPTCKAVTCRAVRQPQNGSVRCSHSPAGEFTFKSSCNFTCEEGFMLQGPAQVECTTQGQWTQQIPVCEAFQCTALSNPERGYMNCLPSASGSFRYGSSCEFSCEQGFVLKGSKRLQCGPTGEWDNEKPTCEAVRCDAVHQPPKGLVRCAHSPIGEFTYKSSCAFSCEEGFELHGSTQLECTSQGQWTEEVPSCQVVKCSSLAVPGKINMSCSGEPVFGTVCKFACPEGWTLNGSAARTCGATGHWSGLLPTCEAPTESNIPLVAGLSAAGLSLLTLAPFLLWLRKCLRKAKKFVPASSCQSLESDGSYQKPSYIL

CC1=NNC(=O)N(/N=C/c2cccnc2)C1
inactive: [1] | [2] | [3] | [4] | [5] | [6] | [7] | [8] | [9] | [10] | [11] | [12] | [13] | [14] | [15] | [16] | [17]

CC(C)N(C(=O)SCC(Cl)=C(Cl)Cl)C(C)C
active: [1] 32 µM | [2] 33.8 µM | [3] 34.4 µM | [4] 31.4 µM | [5] 34.8 µM | [6] 34.4 µM | [18] 29.8 µM | [7] 36.3 µM | [8] 32.5 µM | [9] 30.5 µM | [10] 36.4 µM | [12] 30.5 µM | [13] 36.6 µM | [14] 32.6 µM | [15] 29.9 µM | [19] 31.6 µM | [16] 29.5 µM | [17] 29.1 µM
inactive: [11]

Nc1nc(N)nc(NC2CC2)n1
inactive: [1] | [2] | [3] | [4] | [5] | [6] | [7] | [8] | [9] | [10] | [11] | [12] | [13] | [14] | [15] | [16] | [17]

COP(=O)(OC)SCn1c(=O)oc2cc(Cl)cnc21
active: [1] 10.4 µM | [2] 13.8 µM | [3] 12 µM | [4] 30.6 µM | [5] 16.3 µM | [6] 17 µM | [7] 16.5 µM | [8] 14.9 µM | [12] 31.3 µM | [13] 25.8 µM | [14] 20 µM | [15] 19.8 µM | [19] 19.1 µM | [16] 20 µM | [17] 20 µM
inactive: [9] | [10] | [11]

CCOP(=S)(OCC)SCCSCC
inactive: [1] | [2] | [3] | [4] | [6] | [8] | [9] | [10] | [11] | [12] | [13] | [15] | [16] | [17]
active: [5] 36.9 µM | [7] 37 µM | [14] 29.4 µM

CC(C)=CC1C(C(=O)OCN2C(=O)C3=C(CCCC3)C2=O)C1(C)C (stereo not given)
active: [1] 27.6 µM | [2] 30.7 µM | [5] 25.8 µM | [6] 30.7 µM | [13] 3.97 µM | [15] 11.4 µM | [16] 26.9 µM
inactive: [3] | [4] | [7] | [8] | [9] | [10] | [11] | [12] | [14] | [17]
